Test results reported in PubChem BioAssay AID576 (NMMLSC, 2007).
Among all 24,000 compounds or so, about 150 (0.62%) were called active.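 Rule for the calls: active = fluorescence ratio above 2.44, which is 1 plus 3 SD of all ratios; inconclusive = signal too bright to measure linearly, ratio around 10 or more; inactive = fluorescence ratio below 2.44.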 Shown is part of a subset that was picked to be rich in actives.

Assay: compound autofluorescence on Jurkat cells, primary screen, artefact control for VLA-4 allosteric ligand project, cell-based, flow cytometry (AID 576);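 note: green fluorescence of cells measured with 488 nm excitation and 530 nm emission; tested at 10 µM compound in the well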
Conditions: stronger effect = higher value, 1 = vehicle-only cell background

Fluorescence ratio, inactive:
Cc1ccc(-c2ccc(=O)n(CC(=O)NCCCN3CCCCC3)n2)cc1 1.06
Cc1nc2c(-c3ccc(F)cc3)c(C)nn2c(C)c1CCC(=O)N1CCN(c2ccccn2)CC1 1.23
Cc1ccc(CNC(=O)CN2CCN(Cc3ccc(Cl)cc3)C2=O)cc1 1.03
CC1CCN(Cc2nc3c(c(=O)n(C)c(=O)n3C)n2Cc2cccc3ccccc23)CC1 1.06
CCOc1ccc(-c2nnc3ccc(SC)nn23)cc1 0.96
CCCCN(C)Cc1c(C)[nH]c2ccc(Cl)cc2c1=O 1.01
C=CCOC(=O)C1=C(C)OC(N)=C(C#N)C1c1ccc(F)cc1 (configuration not stated) 1.25
Cc1cc(=O)n2nc(N3CCCC(C(=O)N4CCN(C)CC4)C3)sc2n1 (configuration not stated) 1.07
Cc1cccn2c(=O)c3cc(C(=O)N4COCC4(C)C)n(C)c3nc12 1.08
O=C(Nn1cc(C(=O)N2CCN(c3ccccc3F)CC2)c2ccccc2c1=O)c1cnccn1 1.02
Cc1cc(NC(=O)CSCc2nc(-c3cccc(Cl)c3)oc2C)no1 1.07
CC(=O)c1c(C)c[nH]c1C 1.09
Cc1ccc(C)c(NS(=O)(=O)c2cc(Br)cnc2N)c1 1.02
Cc1c(C(=O)NCCN2CCOCC2)sc2nc(-c3ccc(F)cc3)cn12 1.22
O=C(O)C1CCCN(S(=O)(=O)c2cccc3cccnc23)C1 (configuration not stated) 0.95
CCOC(=O)n1c(SCC(=O)N(CC)CC)nc2ccccc21 0.99
c1cc(-c2nn[nH]n2)ccc1CN1CCCCC1 1.02
COc1ccc(N2C(=O)CCC(C(=O)Nc3ccccn3)C2c2ccc(OC)c(OC)c2)cc1 (configuration not stated) 1.01
Cc1ccc(C)c(N2CCN(C(=O)CCc3nc4ccccc4[nH]3)CC2)c1 1.04
CCC1CCCCN1CCNS(=O)(=O)c1ccc2c(c1)CCN2C(C)=O (configuration not stated) 1.02
CNC(=O)c1ccc2nc(NC(C)=O)sc2c1 1.01
O=c1c2ccccc2[nH]c(=S)n1CCN1CCC(=C(c2ccc(F)cc2)c2ccc(F)cc2)CC1 1.02
CCOC(=O)N1CCN(C(=O)c2cn(C)c3ccc(S(=O)(=O)N4CCCC4)cc3c2=O)CC1 1.07
CCCS(=O)(=O)C(=C1Nc2ccccc2N1)S(=O)(=O)CCC 1.04
COCCn1c(-c2ccc(OC)c(OC)c2)nc2ccccc21 1.05
COc1ccccc1-n1cnc2cc(C(=O)NCC3CCCO3)ccc21 (configuration not stated) 1.03
Cn1nnnc1SCc1cc(=O)[nH]c2ccccc12 1.06
CCOC(=O)N1CCN(S(=O)(=O)c2cc3c(cc2C)NC(=O)CO3)CC1 1.09
COc1ccccc1-c1c(C)nn2c(C)c(C(C)=O)cnc12 0.98
CCOC(=O)C1CCN(C(=O)C2CCN(S(=O)(=O)CC)CC2)CC1 1.02
CCN1CCCC1CNC(=O)Cn1cnc2ccc(S(=O)(=O)N3CCC(C)CC3)cc2c1=O (configuration not stated) 1.05
CS(=O)(=O)c1ccc2nc(NC(=O)C3C4C=CC(C4)C3C(=O)O)sc2c1 (configuration not stated) 1.05
COC(=O)Cn1cc(C(=O)c2cccs2)c2ccccc21 0.93
CC1CCCC(N2CCN(C(=O)c3ccc(F)cc3)CC2)C1 (configuration not stated) 0.93
O=C(Nc1ccccc1C(=O)N1CCOCC1)C1CCC(=O)N1C1CCCC1 (configuration not stated) 1.04
COCCNC(=O)c1snc2ccc(Cl)cc12 1
CCOC(=O)c1c(NC(=O)c2cccs2)sc(C)c1C 1.07
CCOC(=O)CSc1nnc(CNC(=O)c2ccco2)n1-c1ccc(F)cc1 1
COc1ccc(-c2cc3ccc(OCc4nn[nH]n4)cc3oc2=O)cc1 1.09
CCOc1ccccc1NC(=O)C1CCN(S(=O)(=O)c2c(C)nn(C)c2C)CC1 1.02
CCN(CC)CCNC(=O)C1c2ccccc2C(=O)N(C)C1c1cn(C)c2ccccc12 (configuration not stated) 1.11
CC1(C)Oc2ccc3ccc(=O)oc3c2/C(=C/NCCO)C1=O 1.15
COCCN1Cc2cccc(C(=O)Nc3ccccc3OC)c2C1=O 1.02
COc1ccc(-c2nc(CS(=O)CC(=O)NCc3cccnc3)c(C)o2)cc1OC (configuration not stated) 0.78
Fc1ccc2nc(N3CCCCC3)sc2c1 1.31
Cc1cc(NC(=O)c2cc(-c3cccs3)on2)nn1Cc1ccc(Cl)cc1 1.05
O=C(CCn1c(=O)oc2ccccc21)Nc1ccon1 1.03
COc1ccc(C(CC(=O)O)NC(=O)Cc2ccccc2)cc1 (configuration not stated) 0.92
N#CC1=C(N)Oc2cc(O)ccc2C1C1CCCCC1 (configuration not stated) 1.18
COCCNC(=O)CN1C(=O)CSc2ncccc21 1.05
O=C1OC(NC(=O)c2ccccc2)C(N2CCOCC2)=C1Cl (configuration not stated) 1.07
O=C(CC1Oc2ccccc2NC1=O)NCCCN1CCN(Cc2ccccc2)CC1 (configuration not stated) 1.05
CCCOc1ccc(C2c3c(oc4cc(C)c(C)cc4c3=O)C(=O)N2CCCN2CCOCC2)cc1 (configuration not stated) 0.94
CCN(CC)CCCNC(=O)c1cc(-c2cccc(Cl)c2)on1 1.16
CCOc1ccc(-n2c(SC(C)C(=O)OC)nc3c(c2=O)SCC3)cc1 (configuration not stated) 1.09
Cc1nc2sc(C(c3ccco3)N3CCC4(CC3)OCCO4)c(O)n2n1 (configuration not stated) 1.05
ON=C1/C(=N\O)CC2(C/C1=N/O)OCCO2 1.11
O=S(=O)(O)CCN1CCOCC1 1.09
O=C(O)CCN1C(=O)CC2(CCCCC2)C1=O 1
COc1ccc(C2CC(c3ccccc3)Nc3ncnn32)cc1 (configuration not stated) 1.19
CCOc1cc2[nH]c(=O)n(CCC(=O)NCc3ccc(OC)cc3)c(=O)c2cc1OCC 0.94
COc1ccccc1CNC(=O)Cn1cc2c(n1)CCCC2 1.04
